Hedgehog inh – Sonic Hedgehog pathway inhibition; Shh-LIGHT2 Gli-luciferase reporter, 30 h; 2.1% of 22,000 active; inhibition, % (test concentration not listed);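 active means mean inhibition across valid replicates above about 65%, limit read from the data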;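 further: pathway switched on by Shh-conditioned medium diluted 1 in 25 in low serum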
NOMO-1 viab – STK33 inhibitor candidate reducing NOMO-1 cell viability. NOMO-1 AML viability, CellTiter-Glo luminescence, 72 h. inhibition, % (no concentration beside the values). 7.5% of 37,000 active. AID 2330; in the data active means inhibition above about 80%
PD-1 reverse act – reversal of PD-1 mediated T-cell inhibition; primary human CD4 T cells, PD-L1 beads, CellTiter-Glo 96 h; activation, % (concentration not given with the values); 29,000 tested, under 10 active; AID 2316; call rule not given here;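 further: 0% = median vehicle wells and 100% = positive control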
* hit, by the source's call; ? = inconclusive; / = no result shown. A selection: hits, their analogues and other compounds. The true share with any hit is near 7.7%.

SMILES | Hedgehog inh | NOMO-1 viab | PD-1 reverse act
Cc1ccc(Nc2nc(N)nc(COc3cccc4cccnc34)n2)cc1 | / | 111.2* | -2.2
COc1cc(OC)c2c(=O)c(OC)c(-c3ccccc3)oc2c1 | -14.2 | 1.2 | 0.7
C[C@@H]1CN([C@@H](C)CO)C(=O)c2cc(NC(=O)Nc3ccc4c(c3)OCO4)ccc2O[C@H]1CN(C)Cc1ccc(C(F)(F)F)cc1 | / | 92.7* | 0.3
COc1ccc(C)cc1S(=O)(=O)N1CCC(C(=O)Nc2cc([N+](=O)[O-])ccc2C)CC1 | / | 11.5 | 0.2
Cc1ccc(O)c(NC(=S)NC(=O)c2ccc(-c3ccccc3[N+](=O)[O-])o2)c1 | / | 36.2 | /
CCOC(=O)c1nnn2c1nc(N(CC)CC)c1ccccc12 | / | 7.6 | -0.3
COc1ccc(NC(=O)Nc2ccc3c(c2)CC(=O)N([C@@H](C)CO)C[C@H](C)[C@@H](CN(C)S(=O)(=O)c2ccc(F)cc2)O3)cc1 | / | -9.3 | -0.6
C[C@@H]1CN([C@@H](C)CO)C(=O)c2cc(NC(=O)CCC(F)(F)F)ccc2O[C@H]1CN(C)Cc1ccc(Cl)c(Cl)c1 | -6.2 | 43.0 | 0.6
C[C@H]1CN([C@@H](C)CO)C(=O)c2cccc(NC(=O)Nc3cccc4ccccc34)c2O[C@H]1CN(C)Cc1ccc(Cl)c(Cl)c1 | 5.1 | ? | /
C[C@H](CO)N1C[C@H](C)[C@@H](CN(C)C(=O)Nc2ccc(C(F)(F)F)cc2)Oc2c(NC(=O)Nc3ccccc3)cccc2C1=O | -35.6 | 12.6 | -1.9
Cc1ccc(S(=O)(=O)c2ccc(C)cc2)cc1 | 6.7 | -1.6 | -0.4
C[C@@H]1CN([C@@H](C)CO)C(=O)c2cccc(NC(=O)c3ccc(-c4nccs4)cc3)c2O[C@@H]1CN(C)Cc1ccc(-c2ccccc2)cc1 | 32.1 | 56.7 | -4.9
COC(=O)c1ccc(NC(=O)CN(c2ccc(F)c(Cl)c2)S(C)(=O)=O)cc1 | / | 24.8 | -0.6
O=C(Nc1ccc([N+](=O)[O-])cc1Cl)c1cc(Cl)ccc1O | 88.2* | 120.1* | /
O=C(Nc1cccc(Cn2cccn2)c1)c1cc(-c2ccncc2)nc2ccc(Br)cc12 | / | 29.3 | /
COc1ccc(NC(=O)Nc2ccc3c(c2)CC(=O)N([C@@H](C)CO)C[C@H](C)[C@H](CN(C)S(=O)(=O)c2ccc(Cl)cc2)O3)cc1 | 15.2 | 112.5* | -0.2
C=C1C(=O)O[C@@H]2/C=C(/C)CC/C=C(/C=O)C[C@@H](OC(=O)CC(C)C)C12 (some centres not stated) | 2.0 | / | /
COc1ccc(NC(=O)Nc2ccc3c(c2)CC(=O)N([C@H](C)CO)C[C@@H](C)[C@@H](CN(C)CC2CCCCC2)O3)cc1 | -29.5 | 31.3 | 0.0
O=C(CN1CCN(S(=O)(=O)c2cccc([N+](=O)[O-])c2)CC1)Nc1cc(Cl)ccc1Cl | / | 7.7 | /
CCN(CC)C(=O)c1ccc(Nc2nnc(-c3ccc(C)c(S(N)(=O)=O)c3)c3ccccc23)cc1 | / | -4.6 | /
Cc1ccc(Cc2nn3c(C(=O)c4cccs4)nn(-c4ccc(Cl)cc4)c3nc2=O)cc1 | 67.1* | 37.0 | 0.7
COC(=O)CNC(=O)c1ccc(S(=O)(=O)N2CCOCC2)cc1 | / | 34.5 | 0.7
CC(C)NC(=O)Nc1ccc2c(c1)CC(=O)N([C@H](C)CO)C[C@@H](C)[C@@H](CN(C)CC1CCCCC1)O2 | 53.5 | 8.5 | 1.9
CSc1ccccc1NC(=O)CN(c1cc(Cl)ccc1C)S(C)(=O)=O | / | -2.0 | 1.8
Cc1ccc(N2C(=O)C(N3C(=O)c4ccccc4C3=O)C2c2ccc(N(C)C)cc2)cc1Cl (configuration not stated) | / | 17.1 | -0.1
SMILES | Hedgehog inh | NOMO-1 viab | PD-1 reverse act
O=C1CC(O)[C@H]2[C@@H]3N1c1ccccc1[C@@]31CCN3C/C(=C/CO)[C@@H]2C[C@H]31 (some centres not stated) | -5.2 | / | /
O=C(CC1(O)C(=O)N(Cc2cccc3ccccc23)c2ccccc21)c1ccccn1 (configuration not stated) | / | 111.5* | -7.4
O=C(O)CCC(=O)Nc1cccc(C(F)(F)F)c1 | / | -19.6 | /
Cc1ccccc1N(CC(=O)Nc1cccc2ccccc12)S(C)(=O)=O | / | 27.0 | 1.3
Cc1ccc(S(=O)(=O)Nc2ccc3c(c2)CC(=O)N([C@H](C)CO)C[C@@H](C)[C@@H](CN(C)Cc2ccc(Oc4ccccc4)cc2)O3)cc1 | 34.9 | 115.0* | -1.0
C[C@@H]1O[C@@H](O[C@H]2[C@H](O)[C@@H](O[C@@H]3O[C@H](CO)[C@@H](O)[C@H](O[C@@H]4O[C@H](CO)[C@@H](O)[C@H](O)[C@H]4O)[C@H]3O)[C@H](O[C@H]3CC[C@@]4(C)C(=CC[C@@H]5C4CC[C@@]4(C)C5C[C@@H]5O[C@]6(CC[C@@](C)(CO[C@@H]7O[C@H](CO)[C@@H](O)[C@H](O)[C@H]7O)O6)[C@@H](C)[C@@H]54)C3)O[C@@H]2CO)[C@H](O)[C@H](O)[C@H]1O (some centres not stated) | 69.6* | 120.3* | -9.4
Cc1ccc(S(=O)(=O)N(C)C[C@H]2Oc3ccc(NC(=O)NC4CCCCC4)cc3CC(=O)N([C@H](C)CO)C[C@H]2C)cc1 | 18.1 | 22.4 | /
COc1ccc(S(=O)(=O)N(C)C[C@@H]2Oc3ccc(NC(=O)Nc4ccc(C(F)(F)F)cc4)cc3CC(=O)N([C@@H](C)CO)C[C@@H]2C)cc1 | -31.9 | 102.2* | -3.7
CC(C)(C)c1csc(=Nc2ccc(F)cc2F)o1 | / | 15.0 | -0.7
CCCC(O)/C(=C/C1=C(C(=O)CC(CC(=O)O)OC(N)=O)C(=O)c2cccc(O)c2C1=O)CC(C(=O)O)[N+](C)(C)C (configuration not stated) | 44.3 | 108.3* | -15.7
C[C@@H]1CN([C@H](C)CO)C(=O)c2cccc(NC(=O)c3nc4ccccc4s3)c2O[C@H]1CN(C)Cc1ccc(C(F)(F)F)cc1 | -13.3 | 100.6* | -4.0
CCc1cccc(C(C)C)c1NC(=O)Nc1ccccc1 | -11.4 | 36.6 | 0.2
CC(=O)c1ccc(OC(=O)C(Cc2ccccc2)N2C(=O)C3C4C=CC(C5CC45)C3C2=O)cc1 (configuration not stated) | / | 25.4 | -1.4
COc1cc(NC(=O)C(C)Oc2ccc(Cl)cc2Cl)ccc1NC(=O)c1ccco1 (configuration not stated) | / | 24.2 | /
CC(Oc1ccccc1-c1ccccc1)c1n[nH]c(=S)n1-c1ccccc1 (configuration not stated) | 69.4* | 10.7 | 0.1
CC(C)NC(=O)Nc1ccc2c(c1)CC(=O)N([C@H](C)CO)C[C@H](C)[C@H](CN(C)Cc1ccc(-c3ccccc3)cc1)O2 | -18.3 | 42.1 | -2.1
COc1ccc(NC(=O)Nc2ccc3c(c2)CC(=O)N([C@H](C)CO)C[C@@H](C)[C@@H](CN(C)S(=O)(=O)c2ccc(Cl)cc2)O3)cc1 | -17.5 | 3.5 | -0.5
Cc1cc(Cl)c(S(=O)(=O)Nc2ccc(I)cc2)cc1OCC(N)=O | / | 1.7 | /
COc1c(O)cc2oc3cc(O)c(CC=C(C)C)c(O)c3c(=O)c2c1CC=C(C)C | 10.6 | 97.9* | -14.2
CC(=O)Nc1ccc(NC(=O)CN(c2cc(C(F)(F)F)ccc2Cl)S(C)(=O)=O)cc1 | / | 8.6 | 0.8
COc1ccccc1NC(=O)C1=C(C)Nc2ncnn2C1c1ccncc1 (configuration not stated) | / | 30.7 | 1.9
Cc1sc2ncnc(SCC(=O)c3ccc(Cl)cc3)c2c1C | / | 21.8 | /
COc1ccc(NC(=O)Nc2ccc3c(c2)C(=O)N([C@H](C)CO)C[C@@H](C)[C@H](CN(C)Cc2ccc(C(F)(F)F)cc2)O3)cc1 | / | 49.2 | -1.4
O=C1NCN(c2ccccc2)C12CCN(CCCC(c1ccc(F)cc1)c1ccc(F)cc1)CC2 | 83.6* | 113.6* | /
CC1CCC(C(C)C)C(N(Cc2ccccc2)C(=O)c2cccs2)C1 (configuration not stated) | 4.5 | ? | -1.1
COc1ccc(CN(C)C[C@H]2Oc3ccc(NC(=O)Nc4ccc(OC)cc4)cc3CC(=O)N([C@H](C)CO)C[C@H]2C)cc1 | -9.7 | -6.8 | /
COc1ccccc1OCCCSc1nc(-c2ccccc2)cc(=O)[nH]1 | / | 7.7 | 0.5
COc1ccc(S(=O)(=O)Nc2ccc3c(c2)CC(=O)N([C@H](C)CO)C[C@@H](C)[C@H](CN(C)Cc2ccc(Oc4ccccc4)cc2)O3)cc1 | 13.6 | 124.1* | -1.0
Cc1ccnc(NC(c2cc(C)ccc2C)c2ccc3ccc(C)nc3c2O)c1 (configuration not stated) | / | 40.6 | -9.4
C[C@@H]1CN([C@H](C)CO)C(=O)c2cc(NC(=O)Nc3ccc(C(F)(F)F)cc3)ccc2O[C@H]1CN(C)C(=O)Nc1cccc2ccccc12 | 17.5 | 116.9* | /

Source: PubChem (Broad Institute)
